Assay outcomes: PubChem, National Center for Advancing Translational Sciences (NCATS)
FLuc inh: inhibitors of firefly (Photinus pyralis) luciferase | hit rate 2.5% among 76,000 | P08659 | purified P. pyralis luciferase, luminescence, biochemical | Potency, µM (highest dose often 115 µM), hits mostly inhibitors; note: % is set by controls: 0 for no effect and ±100 for the full control effect; nearly all actives have a fitted effect of over 65% in size
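Purified P. pyralis luciferase (10nM final) in 50mM Tris acetate pH 7.5, 10mM Mg acetate, 0.01% Tween-20, 0.05% BSA with 10uM D-luciferin and 10uM ATP. Compounds titrated qHTS. Luminescence imaged on CCD.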
SNCA expr inhib: reduces expression of the alpha-synuclein gene; Potency, µM (doses to about 57.2 µM), for inactives: at the highest dose activity change, negative = inhibition, hits mostly inhibitors; hit rate 0.17% among 140,000; HEK-293 SNCA-luciferase knock-in, luminescence, 24 h;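 note: plate controls were DMSO cells for no effect and cell-free wells for full effect; nearly all actives have a fitted effect of over 45% in size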
HEK cytotox: HEK 293 cell cytotoxicity. HEK 293 viability, ATP luminescence (CellTiter-Glo), 48-72 h. Potency, µM (titrated, usually from 115 µM), for inactives: top-dose activity change, negative = cytotoxicity, most hits filed as inhibitors. hit rate 6.6% among 94,000. AID 1345083; note: % is set by controls: 0 for no effect and ±100 for the full control effect; nearly all actives have a fitted effect of over 60% in size
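CellTiter-Glo luminescence (cellular ATP) was read after 48 or 72 hr of compound exposure at 37 degree Celsius. Cells were HEK 293 plated at 250 cells/well.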
NPR1 antag: human Npr1 receptor antagonism. AID 1347048. HEK293 hNpr1 GloSensor cGMP, ANP-stimulated luminescence. Potency, µM (doses to about 46.3 µM), for the others: top-dose activity change, negative = inhibition, actives largely listed as inhibitors. hit rate 1.6% among 76,000; calls by dose curve; note: % is set by controls: 0 for no effect and ±100 for the full control effect; nearly all actives have a fitted effect of over 60% in size
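HEK293 cells stably expressing human Npr1 and cGMP GloSensor pGS-40F, loaded 2 h with 2% GloSensor reagent, given compound 30 min at room temperature. Luminescence read before and 20 min after 0.1 nM hNppA.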
NIH3T3 tox: NIH 3T3 cell cytotoxicity. NIH 3T3 viability, CellTiter-Glo ATP luminescence, 48-72 h. Potency, µM (series often up to 96.7 µM), inactives show at the top dose activity change, negative = cytotoxicity, hits mostly inhibitors. hit rate 4.3% among 94,000. AID 1345082; note: % is set by controls: 0 for no effect and ±100 for the full control effect; nearly all actives have a fitted effect of over 55% in size
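Mouse fibroblast NIH 3T3 cells, 400 per well, received compound via pintool and were incubated for 48 or 72 hr prior to CellTiter-Glo ATP luminescence measurement.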
SNCA viab count: counter-screen for SNCA expression inhibitors: cell viability; Potency, µM (doses to about 57.1 µM), inactives show at the top dose activity change, negative = cytotoxicity, actives largely listed as cytotoxic; HEK-293-SNCA-luc viability, GF-AFC fluorescence, 24 h; hit rate 0.12% among 150,000; AID 1671193;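 note: 0% = DMSO-treated cells and -100% = medium-only wells without cells; nearly all actives have a fitted effect of over 30% in size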
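Cytotoxicity counterscreen: after 24 h compound treatment of genome-edited SNCA-luciferase HEK-293 cells, live-cell protease substrate GF-AFC read by fluorescence after 30 min; activity scaled between DMSO (0%) and medium-only (-100%), curves Hill-fitted.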
NPR1 antag cnf: hNpr1 antagonism, confirmation assay | Potency, µM (top dose mostly 57.6 µM), for inactives: at the highest dose activity change, negative = inhibition, most hits filed as inhibitors | hit rate 76% among 1,400 | HEK293 hNpr1 cGMP GloSensor luminescence, ANP-stimulated | shares compounds with NPR1 antag; calls by dose curve; note: nearly all actives have a fitted effect of over 70% in size
NPR2 antag: hNpr2 antagonism, selectivity versus Npr1 | shares compounds with NPR1 antag | HEK293 hNpr2 GloSensor cGMP luminescence, CNP-stimulated | Potency, µM (series often up to 57.6 µM), inactives show at the highest dose activity change, negative = inhibition, most hits filed as inhibitors | hit rate 67% among 1,400 | AID 1347046; calls by dose curve; note: nearly all actives have a fitted effect of over 70% in size
FLuc counter: FLuc enzyme inhibition, Npr1 counter-screen | shares compounds with NPR1 antag | purified FLuc enzyme, luminescence, Km substrate | Potency, µM (highest dose often 57.6 µM), for inactives: at the top dose activity change, negative = inhibition, hits mostly inhibitors | hit rate 0.7% among 1,400 | AID 1347047; note: 0% is about no effect
GloSensor ctrl: reduces cGMP signal in GloSensor control cells. shares compounds with NPR1 antag. HEK293 GloSensor cGMP, SNP-stimulated, luminescence. Potency, µM (titrated, usually from 57.6 µM), without a hit: top-dose activity change, negative = inhibition, actives largely listed as inhibitors. hit rate 69% among 1,400. AID 1347051; calls by dose curve; note: % is set by controls: 0 for no effect and ±100 for the full control effect; nearly all actives have a fitted effect of over 70% in size
The depositor's hits bear a star; i = inactive; ? = inconclusive; / = no result shown; [ ] = dose if it differs, or a comment. This is a sample that favours compounds with a hit; in the whole collection about 7.4% have one here. Unless noted, calls come from the whole dose curve; as a rule, active = well fitted curve in the direction sought with a large enough effect; inconclusive = small, poorly fitted or top-dose-only effect, or another doubt; inactive = no such curve, though single readings can be large; an effect the other way counts as inactive or inconclusive. Potency is the fitted concentration of half-maximal effect.

SMILES	FLuc inh	SNCA expr inhib	HEK cytotox	NPR1 antag	NIH3T3 tox	SNCA viab count	NPR1 antag cnf	NPR2 antag	FLuc counter	GloSensor ctrl
O=C(NC1CCN(C(=O)c2ccc(-c3cccs3)cc2)CC1)C1CC1	/	12%	?	/	?	5%[12.5 µM]	/	/	/	/
COc1ccc(CN2C(=O)[C@@H]3C[C@@H](CN3Cc3cccs3)Oc3ccccc32)cc1	i	?	79µM*	?	?	?	?	?	-20%[86.2 µM]	0%[86.2 µM]
COc1ccc(-c2cc(-c3cccc(NC(C)=O)c3)cn3cncc23)cc1	?	-9%[87.6 µM]	?	-18%[70.6 µM]	?	-9%[87.6 µM]	/	/	/	/
Cc1cc(CNC(=O)C2CC(=O)N(c3ccc(C(C)C)cc3)C2)no1 (stereo not given)	i	19%	i	2%	-11%	2%	/	/	/	/
O=C1COc2ccc(-c3ccoc3)nc2CN1Cc1ccccc1	i	?	?	?	?	?	?	?	-3%[86.2 µM]	?
Cc1ccc(C(=O)NC2CCN(c3cc(-c4ccccc4)[nH]n3)C2)cc1C (stereo not given)	i	5%	?	-14%	?	-18%	/	/	/	/
COc1ccc(-c2cc(C[C@@H]3CC[C@H](O)[C@@H](CNCc4ccccc4OC)O3)no2)cc1	?	-12%[87.6 µM]	32µM*	28µM*	56µM*	-14%[87.6 µM]	31µM*	35µM*	?	?
Cc1ccc(F)cc1CN1CCOc2cc([S+](=O)([O-])N(C)C)ccc2C1	i	-10%[87.6 µM]	40µM*	35µM*	?	0%[87.6 µM]	40µM*	40µM*	-2%[86.2 µM]	35µM*
COc1cccc(NC(=O)c2ccc(-c3nnc4ccc(NC(=O)C5CCC5)cn34)cc2)c1	i	13%	-5%	?	1%	-16%	24µM*	?	2%	22µM*
O=C(Cn1nc2c(cc1=O)CCCCC2)N1CCN(Cc2ccccc2)CC1	i	-18%	0%	2%	-3%	-3%	/	/	/	/
CCN1C(=O)Cc2ccccc2C1C(=O)NCc1ccccc1C (stereo not given)	i	-19%	-8%	-11%	3%	3%	/	/	/	/
Cc1nc(C2CC(O)C2)cc(N2CCN(c3nc4ccccc4s3)CC2)n1 (stereo not given)	i	?	?	7.1µM*	?	?	9.7µM*	11µM*	1%	8.6µM*
COc1ccc(CN2C=C(C(=O)OCc3noc(-c4cccc(OC)c4)n3)C(C)=NS2(=O)=O)cc1	i	13%	?	?	?	-5%	?	-30%	0%	?
